Assay results published in article PMC7862700, “An all-to-all approach to the identification of sequence-specific readers for epigenetic DNA modifications on cytosine”.

Legend:
Assay in all cases: DAPPL (digital affinity profiling via proximity ligation, sequencing); 10 mM Tris-HCl pH 7.5, 50 mM NaCl, 1 mM DTT, 4% glycerol, room temperature, 30 min; GST-TFs on glutathione beads, 16-mer random dsDNA library, 0.1% formaldehyde crosslink after washing; high values mean tight binding
FLI1 = target: T1, FLI1 (Homo sapiens, UniProt Q01543 1-452); details: protein: recombinant; tags: N-terminal GST; dsDNA, one strand shown
T1 sequence: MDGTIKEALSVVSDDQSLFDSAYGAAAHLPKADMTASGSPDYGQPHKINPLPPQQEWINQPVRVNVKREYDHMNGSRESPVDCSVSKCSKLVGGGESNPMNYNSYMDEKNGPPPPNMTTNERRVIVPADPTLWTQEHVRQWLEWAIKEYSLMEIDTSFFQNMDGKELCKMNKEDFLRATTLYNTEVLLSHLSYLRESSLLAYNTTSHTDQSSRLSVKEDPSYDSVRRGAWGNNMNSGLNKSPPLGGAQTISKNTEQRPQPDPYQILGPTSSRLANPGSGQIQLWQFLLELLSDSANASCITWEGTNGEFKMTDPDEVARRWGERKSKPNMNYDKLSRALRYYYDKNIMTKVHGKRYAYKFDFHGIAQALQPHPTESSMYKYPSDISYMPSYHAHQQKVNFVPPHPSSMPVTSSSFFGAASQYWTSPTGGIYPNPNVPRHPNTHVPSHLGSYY
In short: (§1)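 After expression in yeast as GST fusions, human transcription factors were bound to glutathione beads, DNA-barcoded and mixed with a tag-only sample. The pools were incubated with 200 nmole of a 16-mer random double-stranded DNA library in Tris/NaCl/DTT/glycerol buffer (30 min, room temperature), washed and crosslinked with 0.1% formaldehyde. Proximity ligation with BsaI/T4 ligase ran for 1 h at 37 °C, before PCR amplification and sequencing on an Illumina NextSeq500. Binding signal is a hexamer's read frequency for a factor divided by its frequency for the tag-only sample.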

ELK1 = target: T2, ELK1 (Homo sapiens, UniProt P19419 1-428); details: protein: recombinant; tags: N-terminal GST; dsDNA, one strand shown
T2 sequence: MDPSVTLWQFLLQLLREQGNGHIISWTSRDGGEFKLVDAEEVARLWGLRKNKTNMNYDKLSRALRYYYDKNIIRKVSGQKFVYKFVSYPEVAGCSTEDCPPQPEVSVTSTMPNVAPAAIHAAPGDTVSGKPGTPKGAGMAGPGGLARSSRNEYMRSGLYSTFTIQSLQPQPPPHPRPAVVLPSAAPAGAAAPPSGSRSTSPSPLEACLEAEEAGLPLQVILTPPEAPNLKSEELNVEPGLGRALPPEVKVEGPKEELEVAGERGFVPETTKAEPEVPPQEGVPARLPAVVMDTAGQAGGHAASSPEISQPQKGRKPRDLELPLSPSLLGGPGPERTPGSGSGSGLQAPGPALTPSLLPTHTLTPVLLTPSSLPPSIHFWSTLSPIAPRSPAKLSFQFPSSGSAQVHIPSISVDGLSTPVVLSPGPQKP
In short: as §1

GABPA = target: T3, GABPA (Homo sapiens, UniProt Q06546 1-454); details: protein: recombinant; tags: N-terminal GST; dsDNA, one strand shown
T3 sequence: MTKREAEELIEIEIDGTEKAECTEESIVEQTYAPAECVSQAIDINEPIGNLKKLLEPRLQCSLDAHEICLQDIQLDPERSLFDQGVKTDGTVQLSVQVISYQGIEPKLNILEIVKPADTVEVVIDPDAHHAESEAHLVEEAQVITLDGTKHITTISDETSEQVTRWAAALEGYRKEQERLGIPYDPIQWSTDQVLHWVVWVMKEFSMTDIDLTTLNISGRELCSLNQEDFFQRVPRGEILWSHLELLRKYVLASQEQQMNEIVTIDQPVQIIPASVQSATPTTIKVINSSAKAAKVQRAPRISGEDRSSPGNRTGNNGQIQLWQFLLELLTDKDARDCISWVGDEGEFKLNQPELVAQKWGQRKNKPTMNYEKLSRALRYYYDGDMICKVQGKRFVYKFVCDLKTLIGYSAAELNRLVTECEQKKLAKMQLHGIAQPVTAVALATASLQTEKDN
In short: as §1

ERG = target: T4, ERG (Homo sapiens, UniProt P11308 1-479); details: protein: recombinant; tags: N-terminal GST; dsDNA, one strand shown
T4 sequence: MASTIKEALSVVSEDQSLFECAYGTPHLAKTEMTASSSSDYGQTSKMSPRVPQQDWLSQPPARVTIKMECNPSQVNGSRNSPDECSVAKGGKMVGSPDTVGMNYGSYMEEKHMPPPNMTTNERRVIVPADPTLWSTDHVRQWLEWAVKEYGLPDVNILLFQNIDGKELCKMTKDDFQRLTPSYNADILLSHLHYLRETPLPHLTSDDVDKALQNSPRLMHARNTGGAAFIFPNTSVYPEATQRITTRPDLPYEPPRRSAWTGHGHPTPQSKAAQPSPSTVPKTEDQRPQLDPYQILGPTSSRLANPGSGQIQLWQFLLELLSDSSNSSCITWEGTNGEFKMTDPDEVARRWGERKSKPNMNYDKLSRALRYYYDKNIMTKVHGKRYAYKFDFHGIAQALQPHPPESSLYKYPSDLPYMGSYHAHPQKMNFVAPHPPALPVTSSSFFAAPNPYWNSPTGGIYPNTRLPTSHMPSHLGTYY
In short: as §1

ELF1 = ELF1 (Homo sapiens, UniProt P32519 1-619); details: protein: recombinant; tags: N-terminal GST; dsDNA, one strand shown
Chain of ELF1 (P32519 whole entry): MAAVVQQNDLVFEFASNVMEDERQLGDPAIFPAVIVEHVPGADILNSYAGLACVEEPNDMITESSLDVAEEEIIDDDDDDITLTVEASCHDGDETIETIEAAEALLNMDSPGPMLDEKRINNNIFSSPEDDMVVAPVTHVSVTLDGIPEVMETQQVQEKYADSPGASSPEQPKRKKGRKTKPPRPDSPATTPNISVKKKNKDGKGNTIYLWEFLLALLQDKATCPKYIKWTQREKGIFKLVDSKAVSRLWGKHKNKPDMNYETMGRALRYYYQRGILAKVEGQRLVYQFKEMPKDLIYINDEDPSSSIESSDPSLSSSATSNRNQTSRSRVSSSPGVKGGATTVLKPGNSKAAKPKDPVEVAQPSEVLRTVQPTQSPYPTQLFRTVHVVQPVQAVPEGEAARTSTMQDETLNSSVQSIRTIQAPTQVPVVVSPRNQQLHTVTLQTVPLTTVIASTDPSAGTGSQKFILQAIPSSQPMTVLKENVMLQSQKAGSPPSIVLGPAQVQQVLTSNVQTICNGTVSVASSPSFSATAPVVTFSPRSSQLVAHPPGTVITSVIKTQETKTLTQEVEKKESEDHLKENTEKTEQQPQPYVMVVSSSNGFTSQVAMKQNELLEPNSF
In short: as §1

EHF = target: T5, EHF (Homo sapiens, UniProt Q9NZC4 1-300); details: protein: recombinant; tags: N-terminal GST; dsDNA, one strand shown
T5 sequence: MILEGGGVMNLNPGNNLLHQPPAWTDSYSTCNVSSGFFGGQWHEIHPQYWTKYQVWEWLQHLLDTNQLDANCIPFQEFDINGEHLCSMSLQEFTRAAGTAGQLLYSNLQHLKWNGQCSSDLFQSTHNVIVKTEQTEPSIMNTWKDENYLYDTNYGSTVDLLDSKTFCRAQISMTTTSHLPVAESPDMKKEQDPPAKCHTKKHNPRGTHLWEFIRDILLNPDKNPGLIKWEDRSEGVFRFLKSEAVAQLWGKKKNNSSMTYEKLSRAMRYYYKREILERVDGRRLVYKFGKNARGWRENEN
In short: as §1

SPI1 = SPI1 (Homo sapiens, UniProt P17947 1-270); details: protein: recombinant; tags: N-terminal GST; dsDNA, one strand shown
In short: as §1

SPIB = SPIB (Homo sapiens, UniProt Q01892 1-262); details: protein: recombinant; tags: N-terminal GST; dsDNA, one strand shown
Chain of SPIB (Q01892 whole entry): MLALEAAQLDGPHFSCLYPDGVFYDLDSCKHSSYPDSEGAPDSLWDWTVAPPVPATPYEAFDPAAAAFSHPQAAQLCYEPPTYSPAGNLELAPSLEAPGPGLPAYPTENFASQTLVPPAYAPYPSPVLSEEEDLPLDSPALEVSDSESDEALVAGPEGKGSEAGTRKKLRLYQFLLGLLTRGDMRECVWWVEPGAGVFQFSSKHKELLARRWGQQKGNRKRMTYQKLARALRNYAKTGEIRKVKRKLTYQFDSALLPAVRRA
In short: as §1

ELK3 = target: T6, ELK3 (Homo sapiens, UniProt P41970 1-407); details: protein: recombinant; tags: N-terminal GST; dsDNA, one strand shown
T6 sequence: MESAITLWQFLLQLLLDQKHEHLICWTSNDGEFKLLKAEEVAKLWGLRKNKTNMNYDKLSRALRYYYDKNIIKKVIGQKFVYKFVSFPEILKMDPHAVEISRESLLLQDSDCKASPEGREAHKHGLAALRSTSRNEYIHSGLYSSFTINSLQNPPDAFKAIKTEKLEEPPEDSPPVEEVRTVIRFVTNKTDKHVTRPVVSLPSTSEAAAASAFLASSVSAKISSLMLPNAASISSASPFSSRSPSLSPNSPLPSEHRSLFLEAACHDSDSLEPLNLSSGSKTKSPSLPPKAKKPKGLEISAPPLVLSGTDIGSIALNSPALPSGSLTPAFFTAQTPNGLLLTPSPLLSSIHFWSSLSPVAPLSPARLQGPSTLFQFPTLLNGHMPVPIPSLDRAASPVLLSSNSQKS
In short: as §1

FEV = target: T7, FEV (Homo sapiens, UniProt Q99581 1-238); details: protein: recombinant; tags: N-terminal GST; dsDNA, one strand shown
T7 sequence: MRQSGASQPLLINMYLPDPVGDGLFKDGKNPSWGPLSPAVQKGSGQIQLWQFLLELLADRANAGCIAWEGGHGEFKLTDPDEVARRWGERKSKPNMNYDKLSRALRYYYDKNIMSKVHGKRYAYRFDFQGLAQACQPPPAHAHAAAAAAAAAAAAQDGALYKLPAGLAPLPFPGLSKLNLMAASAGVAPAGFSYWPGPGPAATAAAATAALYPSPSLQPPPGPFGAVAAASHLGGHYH
In short: as §1

ETV5 = ETV5 (Homo sapiens, UniProt P41161 1-510); details: protein: recombinant; tags: N-terminal GST; dsDNA, one strand shown
Chain of ETV5 (P41161 whole entry): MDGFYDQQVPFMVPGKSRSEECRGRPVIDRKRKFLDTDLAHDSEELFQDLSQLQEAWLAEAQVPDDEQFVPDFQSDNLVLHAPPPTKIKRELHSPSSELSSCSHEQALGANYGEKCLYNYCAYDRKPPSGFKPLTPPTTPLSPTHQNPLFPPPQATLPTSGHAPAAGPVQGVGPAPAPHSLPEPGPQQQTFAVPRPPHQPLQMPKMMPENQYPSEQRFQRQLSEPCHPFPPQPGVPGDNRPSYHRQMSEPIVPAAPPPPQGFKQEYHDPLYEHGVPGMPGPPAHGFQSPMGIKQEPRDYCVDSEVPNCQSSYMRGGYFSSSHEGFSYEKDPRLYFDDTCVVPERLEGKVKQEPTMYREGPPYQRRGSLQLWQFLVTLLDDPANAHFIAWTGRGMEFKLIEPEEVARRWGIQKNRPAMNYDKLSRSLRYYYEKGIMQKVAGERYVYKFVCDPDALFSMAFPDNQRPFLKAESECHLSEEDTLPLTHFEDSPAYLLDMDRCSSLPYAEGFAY
In short: as §1

HSF1 = HSF1 (Homo sapiens, UniProt Q00613 1-529); details: protein: recombinant; tags: N-terminal GST; chain copies: 3; dsDNA, one strand shown
Chain of HSF1 (Q00613 whole entry): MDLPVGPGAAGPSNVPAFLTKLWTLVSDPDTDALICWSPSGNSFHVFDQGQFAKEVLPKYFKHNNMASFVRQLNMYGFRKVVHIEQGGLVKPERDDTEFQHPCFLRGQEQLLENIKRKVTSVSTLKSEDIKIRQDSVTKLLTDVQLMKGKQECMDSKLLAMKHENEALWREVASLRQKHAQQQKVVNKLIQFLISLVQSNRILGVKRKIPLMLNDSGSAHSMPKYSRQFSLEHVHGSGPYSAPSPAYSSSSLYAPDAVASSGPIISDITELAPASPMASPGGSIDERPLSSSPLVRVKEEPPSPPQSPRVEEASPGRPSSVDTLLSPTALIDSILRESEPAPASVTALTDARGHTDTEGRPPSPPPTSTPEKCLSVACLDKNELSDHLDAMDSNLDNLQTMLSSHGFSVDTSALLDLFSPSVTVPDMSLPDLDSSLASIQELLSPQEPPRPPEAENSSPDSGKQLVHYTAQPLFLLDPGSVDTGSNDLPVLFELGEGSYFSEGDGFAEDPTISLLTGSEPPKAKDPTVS
In short: as §1

SPIC = target: T8, SPIC (Homo sapiens, UniProt Q8N5J4 1-248); details: protein: recombinant; tags: N-terminal GST; dsDNA, one strand shown
T8 sequence: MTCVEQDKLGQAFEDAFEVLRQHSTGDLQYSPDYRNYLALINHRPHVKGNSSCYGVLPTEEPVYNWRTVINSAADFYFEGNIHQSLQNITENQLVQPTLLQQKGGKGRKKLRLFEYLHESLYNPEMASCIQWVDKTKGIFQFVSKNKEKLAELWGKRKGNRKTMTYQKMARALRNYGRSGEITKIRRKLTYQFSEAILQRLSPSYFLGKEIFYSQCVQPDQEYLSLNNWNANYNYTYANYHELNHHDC
In short: as §1

ELF4 = ELF4 (Homo sapiens, UniProt Q99607 1-663); details: protein: recombinant; tags: N-terminal GST; dsDNA, one strand shown
Chain of ELF4 (Q99607 whole entry): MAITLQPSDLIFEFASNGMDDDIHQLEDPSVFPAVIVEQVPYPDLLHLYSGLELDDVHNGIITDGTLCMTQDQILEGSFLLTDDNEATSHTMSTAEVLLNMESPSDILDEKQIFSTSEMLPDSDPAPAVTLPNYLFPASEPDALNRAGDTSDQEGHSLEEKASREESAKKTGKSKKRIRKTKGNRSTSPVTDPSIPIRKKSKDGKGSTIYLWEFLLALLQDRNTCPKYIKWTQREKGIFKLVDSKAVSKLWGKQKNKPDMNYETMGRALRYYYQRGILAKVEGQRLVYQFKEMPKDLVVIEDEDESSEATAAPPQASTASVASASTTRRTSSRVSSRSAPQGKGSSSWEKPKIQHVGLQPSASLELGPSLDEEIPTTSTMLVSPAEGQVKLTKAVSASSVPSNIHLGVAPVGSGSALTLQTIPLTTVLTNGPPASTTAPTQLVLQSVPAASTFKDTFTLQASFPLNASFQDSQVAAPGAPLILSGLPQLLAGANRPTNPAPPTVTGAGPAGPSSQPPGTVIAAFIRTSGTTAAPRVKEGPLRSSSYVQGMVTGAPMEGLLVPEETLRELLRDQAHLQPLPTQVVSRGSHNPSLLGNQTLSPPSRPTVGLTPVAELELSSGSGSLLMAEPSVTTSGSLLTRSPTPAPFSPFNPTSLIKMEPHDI
In short: as §1

ELK4 = target: T9, ELK4 (Homo sapiens, UniProt P28324-2 1-405); details: protein: recombinant; tags: N-terminal GST; dsDNA, one strand shown
T9 sequence: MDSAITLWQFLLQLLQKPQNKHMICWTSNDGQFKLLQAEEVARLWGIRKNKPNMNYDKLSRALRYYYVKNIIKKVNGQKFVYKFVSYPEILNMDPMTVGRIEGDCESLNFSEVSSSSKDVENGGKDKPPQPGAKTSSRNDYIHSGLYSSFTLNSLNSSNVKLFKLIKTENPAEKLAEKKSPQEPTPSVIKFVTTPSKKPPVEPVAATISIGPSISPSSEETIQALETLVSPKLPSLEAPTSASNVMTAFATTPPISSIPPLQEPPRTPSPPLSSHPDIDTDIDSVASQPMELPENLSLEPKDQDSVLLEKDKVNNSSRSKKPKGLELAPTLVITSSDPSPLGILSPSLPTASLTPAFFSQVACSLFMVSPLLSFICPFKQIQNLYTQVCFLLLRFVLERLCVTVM
In short: as §1

ETV2 = target: T10, ETV2 (Homo sapiens, UniProt O00321 1-342); details: protein: recombinant; tags: N-terminal GST; dsDNA, one strand shown
T10 sequence: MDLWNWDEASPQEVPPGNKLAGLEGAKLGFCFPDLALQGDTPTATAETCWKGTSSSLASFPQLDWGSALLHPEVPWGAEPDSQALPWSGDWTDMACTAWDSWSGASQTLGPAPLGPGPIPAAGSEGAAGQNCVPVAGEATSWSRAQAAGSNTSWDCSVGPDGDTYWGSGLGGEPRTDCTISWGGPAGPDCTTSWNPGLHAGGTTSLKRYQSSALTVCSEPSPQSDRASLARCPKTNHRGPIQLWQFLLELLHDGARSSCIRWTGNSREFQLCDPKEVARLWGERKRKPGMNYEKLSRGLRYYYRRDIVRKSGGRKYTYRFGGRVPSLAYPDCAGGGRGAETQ
In short: as §1

CRX = CRX (Homo sapiens, UniProt O43186 1-299); details: protein: recombinant; tags: N-terminal GST; dsDNA, one strand shown
Chain of CRX (O43186 whole entry): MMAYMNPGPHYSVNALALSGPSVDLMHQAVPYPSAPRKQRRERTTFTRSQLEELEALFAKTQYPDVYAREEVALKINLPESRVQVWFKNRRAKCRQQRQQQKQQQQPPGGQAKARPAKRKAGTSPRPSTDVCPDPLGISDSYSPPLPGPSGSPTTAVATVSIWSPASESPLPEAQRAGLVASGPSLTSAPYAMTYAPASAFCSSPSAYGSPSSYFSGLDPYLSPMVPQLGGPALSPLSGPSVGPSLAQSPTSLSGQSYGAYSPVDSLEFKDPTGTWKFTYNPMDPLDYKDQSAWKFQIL
In short: as §1

ETV1 = ETV1 (Homo sapiens, UniProt P50549 1-477); details: protein: recombinant; tags: N-terminal GST; dsDNA, one strand shown
Chain of ETV1 (P50549 whole entry): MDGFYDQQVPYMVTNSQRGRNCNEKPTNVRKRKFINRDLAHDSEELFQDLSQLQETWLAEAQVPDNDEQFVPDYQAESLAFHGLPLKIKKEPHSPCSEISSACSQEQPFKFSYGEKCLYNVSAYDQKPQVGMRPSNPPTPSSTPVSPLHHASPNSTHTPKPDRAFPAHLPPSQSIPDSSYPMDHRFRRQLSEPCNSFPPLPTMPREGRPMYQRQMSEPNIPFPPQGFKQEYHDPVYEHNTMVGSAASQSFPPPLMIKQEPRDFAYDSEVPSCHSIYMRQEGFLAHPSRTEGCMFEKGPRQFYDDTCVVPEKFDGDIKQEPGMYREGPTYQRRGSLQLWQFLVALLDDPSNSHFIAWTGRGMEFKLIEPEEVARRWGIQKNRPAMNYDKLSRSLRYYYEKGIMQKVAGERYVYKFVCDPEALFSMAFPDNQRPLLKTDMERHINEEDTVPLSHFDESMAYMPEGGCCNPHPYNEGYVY
In short: as §1

In the case of TTTTAG, the binding signal (FLI1) is reported as 1.2 fold enrichment (6-mer frequency, TF over GST control), the binding signal (ELK1) is reported as 1.07 fold enrichment (6-mer frequency, TF over GST control) and the binding signal (GABPA) is reported as 1.19 fold enrichment (6-mer frequency, TF over GST control). The binding signal (ERG) was 1.19 fold enrichment (6-mer frequency, TF over GST control), the binding signal (ELF1) was 1.21 fold enrichment (6-mer frequency, TF over GST control) and the binding signal (EHF) was 1.12 fold enrichment (6-mer frequency, TF over GST control). The binding signal (SPI1) was 1.15 fold enrichment (6-mer frequency, TF over GST control), the binding signal (SPIB) was 1.3 fold enrichment (6-mer frequency, TF over GST control) and the binding signal (ELK3) was 1.16 fold enrichment (6-mer frequency, TF over GST control). The binding signal (FEV) was 1.14 fold enrichment (6-mer frequency, TF over GST control), the binding signal (ETV5) was 1.09 fold enrichment (6-mer frequency, TF over GST control) and the binding signal (HSF1) was 1.19 fold enrichment (6-mer frequency, TF over GST control). The binding signal (SPIC) was 1.13 fold enrichment (6-mer frequency, TF over GST control), the binding signal (ELF4) was 1.24 fold enrichment (6-mer frequency, TF over GST control) and the binding signal (ELK4) was 1.1 fold enrichment (6-mer frequency, TF over GST control). For the same sequence, the binding signal (ETV2) was 1.13 fold enrichment (6-mer frequency, TF over GST control), the binding signal (CRX) was 1.48 fold enrichment (6-mer frequency, TF over GST control) and the binding signal (ETV1) was 1.19 fold enrichment (6-mer frequency, TF over GST control).
